The source of these data is PubChem BioAssay AID1259370 (Center for Chemical Genomics, University of Michigan, 2018).

In all, about 94,000 compounds went through this assay and about 680 (0.72%) were called active. No stated cut-off is given here; in the data, active means z-score above about 3.2; inactive means the rest. The full list was thinned out, with actives kept by preference.

For the assay, the target named is M-phase inducer phosphatase 2 (Homo sapiens) + Cyclin-dependent kinase 2 (Homo sapiens) + Cyclin-A2 (Homo sapiens) (UniProt P30305+P24941+P20248). As to the kind of experiment: primary biochemical HTRF screen for inhibition of M-phase inducer phosphatase 2 binding to cyclin-dependent kinase 2/cyclin A (AID 1259370). To be noted: HTRF CDC25B-CDK2/CyclinA binding, anti-His/anti-Flag; stronger effect = higher value. (In general: TR-FRET usually uses a lanthanide donor and a delayed reading to cut background.)
With `CSc1nc(N/C=C(\C#N)C(=O)c2cccs2)n2nc(C)cc2n1`, the z-score is -0.94 (inactive). Next, `O=C(CSc1ccc(-c2cccs2)nn1)N1CCCc2ccccc21`: -0.97 (inactive); `CCSc1nc(-c2ccc(Cl)cc2)c(C#N)c(=O)[nH]1`: -0.88 (inactive); `CCCCc1c(O)nc(SCC(=O)NCc2ccco2)[nH]c1=O`: 4.39 (active). On to `COc1ccc(-c2csc(-c3cc4c([nH]c3=O)CC(c3ccc(OC)c(OC)c3)CC4=O)n2)cc1` (centres undefined), for which the z-score was -1.19 (inactive).

Regarding `O=C1CCCN1CCCn1c(=O)[nH]c2ccccc2c1=O`, the z-score was -0.94 (inactive). Take `Cc1ccccc1-c1noc(-c2ccc(F)cc2)n1`: the z-score was -0.49 (inactive). Next, `Cn1c(=O)c2c(c3ccccc31)OC(=O)CC2c1ccc(Br)cc1` (centres undefined): -0.71 (inactive); `CCOC(=O)C1=C(C)NC2=C(C(=O)CC(c3cccs3)C2)C1c1cc(Br)ccc1F` (centres undefined): -0.66 (inactive). `COC(=O)c1ccc([C@@H]2Nc3ccc(F)cc3[C@@H]3C=CC[C@@H]32)cc1`: the z-score was -0.78 (inactive). Then `CC(C)(C)c1cn2c3ccccc3n(CCN3CCOCC3)c2n1`, with 0.1 (inactive); and `CCOc1cccc2c1N[C@@H](c1ccc(C(=O)O)cc1)[C@H]1CC=C[C@@H]21`, with 11.8 (active). Then `CCOC(=O)C1=C(C)NC2=C(C(=O)c3ccccc32)C1c1cccc(F)c1` (centres undefined), with -1.68 (inactive).

Take `Cc1n[nH]c(=O)c2nn(-c3ccccc3)c(C)c12`: the z-score is 0.76 (inactive). With `COc1cc(C2CC(=O)Nc3c2cc(Br)c2ccccc32)ccc1O` (centres undefined), the z-score was -0.73 (inactive). Next, `O=C1c2ccccc2C(Nc2ccc3c(c2)OCCO3)N1c1ccc(Cl)cc1` (centres undefined): 1.04 (inactive); `C=CCN(c1ccccc1)S(=O)(=O)c1cc(Br)cc2c1N(C(C)=O)C(C)C2` (centres undefined): 0.27 (inactive). `O=C(c1cccnc1)N(c1ccc2oc(=O)sc2c1)S(=O)(=O)c1ccccc1`: the z-score was -1.85 (inactive). As for `COc1ccc(C2=NS(=O)(=O)N(C)C(C(=O)N3CCN(C(=O)c4ccco4)CC3)=C2)cc1`, the z-score was -0.02 (inactive). Next, `CC1=Nc2ccccc2-c2nnc(SCc3ccccc3F)nc2O1`: -1.63 (inactive); `Cc1cc(C)c2c(n1)nn1c(C)c(CCC(=O)NCCCN3CCCC3=O)c(C)nc21`: -0.15 (inactive); `Cc1[nH]c2ccccc2c1C1(O)C(=O)N(Cc2cccs2)c2ccc(Br)cc21` (centres undefined): 1.66 (inactive).

Regarding `O=C(C(=O)N1CCc2ccccc2C1)c1c[nH]c2ccccc12`, the z-score is 10.4 (active).

`CCOC(=O)c1sc2nc3c(c(-c4ccco4)c2c1N)CCC3`: the z-score is -2.78 (inactive). Next, `O=C1CC(c2ccccc2)Sc2nc(-c3ccccc3)nn21` (centres undefined): -0.15 (inactive); `CCCCN(Cc1ccco1)C(=O)Cn1ncc2c1-c1cc(C)ccc1OC2`: -2.75 (inactive).

Turning to `N#CC1=C2SCN(c3ccc(F)cc3)CN2C(=O)CC1c1ccc(Br)cc1` (centres undefined), the z-score is 2.31 (inactive). Then `COc1cccc(-c2cn3nc(C)sc3n2)c1`, with -1.51 (inactive); and `COc1ccc(S(=O)(=O)NC(C)c2nc(-c3ccc(C)cc3)no2)cc1` (centres undefined), with -1.34 (inactive); and `CCOC(=O)c1c(NC(=O)Nc2cccc(Cl)c2)sc2c1CCCC2`, with -0.86 (inactive). Then `CCOc1cc(-n2cnnn2)c(OCC)cc1N`, with 14.4 (active); and `COC(=O)C1=C(C)NC2=C(C(=O)c3ccccc32)C1c1ccc(OC)cc1` (centres undefined), with 1.16 (inactive); and `COc1ccc(OC)c(C2CC(=O)N3CN(Cc4ccco4)CSC3=C2C#N)c1` (centres undefined), with -3.58 (inactive). Then `CCOCCOC(=O)C1=C(C)NC2=C(C(=O)CCC2)C1c1ccc(OC(C)=O)cc1` (centres undefined), with -0.12 (inactive); and `CC1=C(C(=O)OCC2CCCO2)C(c2cccc(Cl)c2)C2=C(CC(c3cccs3)CC2=O)N1` (centres undefined), with -0.95 (inactive). In the case of `Cc1ccc2nc(C3=C(O)CN(c4cc(Cl)ccc4C)C3=N)[nH]c2c1`, the z-score is -2.12 (inactive). Next, `O=C(Nc1ccccc1)N1CCN(Cc2ccccc2)CC1`: 4.1 (inactive); `CC1CCN(c2cc(NCC(=O)O)c3c4c(onc24)-c2ccccc2C3=O)CC1`: 13.8 (active); `O=c1c2cccnc2n(Cc2ccc(F)cc2)c(=O)n1Cc1ccco1`: 0.9 (inactive). Take `COc1cccc([C@@H]2Nc3ccc(S(=O)(=O)Nc4ccccc4)cc3[C@@H]3C=CC[C@@H]32)c1`: the z-score is -1.16 (inactive). For `COC(=O)c1ccc(N2CSC3=C(C#N)C(c4ccc(Cl)cc4)CC(=O)N3C2)cc1` (centres undefined), the z-score was 7.06 (active).

With `CCOC(=O)C1=C(C)NC2=C(C(=O)c3ccccc32)C1c1ccc(OC(=O)c2ccccc2)cc1` (centres undefined), the z-score is 11.9 (active). Next, `CCOC(=O)c1c(CN(CC)CC)n(C)c2cc(Br)c(OC)cc12`: -0.02 (inactive).

Take `COc1ccc2cc3c(N)nn(C(=O)Cn4c(=O)oc5ccccc54)c3nc2c1`: the z-score is -0.84 (inactive). Next, `O=C1c2cccnc2C(=O)N1c1ccc(-c2nc3ccccc3o2)cc1`: 1.03 (inactive); `Cc1nc(C)c(C(=O)Nc2nnc(CC(C)C)s2)s1`: -0.08 (inactive). Regarding `CC(C)NC(=O)Nc1ccc2snnc2c1`, the z-score was 5.16 (active). Next, `Cn1c(=O)c2c(ncn2CC(=O)NCC2CCCO2)n(C)c1=O` (centres undefined): -1.02 (inactive); `CCOc1ccc(N2CSC3=C(C#N)C(c4ccc(SC)cc4)CC(=O)N3C2)cc1` (centres undefined): 6.74 (active); `Cc1ccc(CC2CC(=O)N(c3nc(C)cc(C)n3)C2=O)cc1` (centres undefined): -0.93 (inactive). Take `CCOc1ccc(C2CC(=O)N3CN(c4ccc(OC)cc4OC)CSC3=C2C#N)cc1OC` (centres undefined): the z-score is 3.34 (active). Then `CN1CSC2=C(C#N)C(c3ccc(Br)cc3)CC(=O)N2C1` (centres undefined), with 1.4 (inactive).

In the case of `COc1ccc(COC(=O)C2=C(C)NC3=C(C(=O)CCC3)C2c2ccc(Br)cc2)cc1` (centres undefined), the z-score is -0.5 (inactive). `Nc1ncnc2nc(SCC(=O)NCc3ccco3)[nH]c12`: the z-score is -1.28 (inactive). Next, `O=C(Nc1ccc(F)cc1)N1CCC(n2c(=O)[nH]c3ccccc32)CC1`: -3.87 (inactive); `N=C1C(c2nc3ccccc3[nH]2)=C(O)CN1c1ccc(Oc2ccccc2)cc1`: 1.4 (inactive); `CCCc1cc(-c2n[nH]c(C)c2-c2ccc3c(c2)OCCO3)c(O)cc1O`: 1.36 (inactive). In the case of `Cc1nc(N)[nH]c(=O)c1Br`, the z-score is 0.46 (inactive). Then `Fc1ccc(C(Nc2ccccc2)c2nnc(-c3ccccc3)o2)cc1` (centres undefined), with 0.64 (inactive).
